Results as given in PubChem BioAssay (NCATS).
Several values for one entry are separate records, joined by “and”; a condition that tells them apart may be missing. Identical values can stand only once. Results filed as inconclusive are left out. Activity calls are given as the source filed them. Unless noted, the call rests on the fitted dose curve; in most records, active means well fitted curve in the direction sought with a large enough effect; inconclusive means small, poorly fitted or top-dose-only effect, or another doubt; inactive means no such curve, though single readings can be large; an effect the other way counts as inactive or inconclusive.

Tests used:
[1] = qHTS for inhibitors of Rabies Virus screened against the NCATS CANVASS Library (AID 1347402; calls by dose curve; further: series mostly up to about 46 µM)
[2] = Primary qHTS for inhibitors of SARS-S pseudo-typed particle cell entry (AID 1479145; calls by dose curve; further: nearly all actives have a fitted effect of over 45% in size)
[3] = Primary qHTS for Huh7 cytotoxicity: counterscreen for inhibitors of MERS-S pseudotyped particle cell entry (AID 1479147; calls by dose curve)
[4] = Primary qHTS for inhibitors of MERS-S pseudo-typed particle cell entry (AID 1479149; calls by dose curve; further: nearly all actives have a fitted effect of over 60% in size)
[5] = Primary qHTS for Vero E6 cytotoxicity: counterscreen for inhibitors of SARS-S pseudo-typed particle cell entry (AID 1479150; calls by dose curve)
[6] = qHTS to identify inhibitors of the type 1 interferon - major histocompatibility complex class I in skeletal muscle: primary screen against the NCATS Pharmaceutical Collection (AID 1347407);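 further: luminescence of HiBiT knocked into endogenous HLA-B as interferon-induced MHC class I level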
Method in brief: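 A qHTS format is used: 8-point, 1:5 compound series with 46 uM top final concentration, applied alongside 4 ng/ml IFN-beta to HLA-B*08:01-HiBiT knock-in myoblasts. Luminescence is measured after 24 h treatment.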

[7] = target: Protein phosphatase 1D (Homo sapiens) (UniProt O15297); experiment: RapidFire Mass Spectrometry qHTS Assay for Modulators of WT P53-Induced Phosphatase 1 (WIP1) (AID 1347424);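 further: amount of dephosphorylated VEPPL-S-QETFS peptide product formed by WIP1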; further: potency means the concentration at half of the fitted maximal effect
Protein phosphatase 1D (Homo sapiens), sequence (O15297 whole entry, looked up): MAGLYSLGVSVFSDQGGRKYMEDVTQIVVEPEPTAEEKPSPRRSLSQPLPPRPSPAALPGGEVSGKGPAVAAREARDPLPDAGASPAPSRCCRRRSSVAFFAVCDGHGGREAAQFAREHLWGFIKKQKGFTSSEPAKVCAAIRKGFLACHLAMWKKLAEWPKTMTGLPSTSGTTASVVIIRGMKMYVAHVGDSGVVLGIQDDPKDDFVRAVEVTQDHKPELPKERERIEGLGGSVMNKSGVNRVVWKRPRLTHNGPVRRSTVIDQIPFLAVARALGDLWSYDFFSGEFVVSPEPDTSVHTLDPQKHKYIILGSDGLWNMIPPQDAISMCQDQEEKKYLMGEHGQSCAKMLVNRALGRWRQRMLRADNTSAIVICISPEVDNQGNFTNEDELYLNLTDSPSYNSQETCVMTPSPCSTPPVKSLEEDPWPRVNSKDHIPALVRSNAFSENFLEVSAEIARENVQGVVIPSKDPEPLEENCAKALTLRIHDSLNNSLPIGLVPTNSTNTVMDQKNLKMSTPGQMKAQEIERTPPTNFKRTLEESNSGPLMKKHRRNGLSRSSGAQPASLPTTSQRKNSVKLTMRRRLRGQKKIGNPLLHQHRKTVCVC
Method in brief: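 Mass-spectrometric measurement of dephosphorylated peptide after a 5 min room-temperature reaction of 10 nM WIP1 with 2 uM phosphopeptide, following 1 h compound preincubation in 30 mM MgCl2 buffer.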

[8] = target: Protein phosphatase 1D (Homo sapiens) (UniProt O15297); experiment: Rhodamine-PBP qHTS Assay for Modulators of WT P53-Induced Phosphatase 1 (WIP1) (AID 1347425)
Method in brief: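 The read-out is the change in Rhodamine-PBP fluorescence (f1 - f0, ex 525/em 598 nm) as Pi is released, read each minute for 11 min. Final reaction: 5 nM WIP1, 10 uM phosphopeptide VEPPL-pS-QETFS, 10 uM Rh-PBP, 50 mM Tris-HCl pH 7.5, 30 mM MgCl2. Compound was preincubated with enzyme for 1 hour at room temperature.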

[9] = Primary qHTS for inhibitors of La Crosse Virus (LACV) - induced cell death in SH-SY5Y cells (AID 1508616);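 further: top concentration of the series differs between compounds; higher means more rescue of cells from virus-induced death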
Method in brief: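 Rescue of virus-induced death was read as ATPLite luminescence after 6 days at 37C, scaled between DMSO wells with LACV and without virus. Cells were SH-SY5Y, 6000/well, infected at 0.01 MOI after compound addition.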

[10] = target: Calcium and integrin-binding protein 1 (Homo sapiens) (UniProt Q99828); experiment: Primary qHTS for Identification of Calcium Integrin Binding Protein 1 (CIB1) Competitor (AID 1508620);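 further: GST tagged CIB1 binding a fluorescein labelled alphaIIb integrin peptide tracer; top concentration of the series differs between compounds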
Calcium and integrin-binding protein 1 (Homo sapiens), sequence (Q99828 whole entry, looked up): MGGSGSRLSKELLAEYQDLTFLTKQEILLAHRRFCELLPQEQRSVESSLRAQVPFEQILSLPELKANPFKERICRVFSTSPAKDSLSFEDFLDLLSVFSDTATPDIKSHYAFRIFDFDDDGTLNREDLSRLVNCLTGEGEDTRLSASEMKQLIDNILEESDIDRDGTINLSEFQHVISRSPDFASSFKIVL
Method in brief: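 Fluorescence polarization competition: CIB1-GST (1 uM final) preincubated with compound 15 min at room temperature, then FITC-labeled alphaIIb peptide (100 nM final) added for another 15 min. Polarization read at Ex 480/Em 540.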

[11] = qHTS for inhibitors of adenylyl cyclases using a fission yeast platform: a pilot screen against the NCATS LOPAC library (AID 1347410)
Method in brief: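 Inhibition of GNAS-stimulated AC9 activity in S. pombe was inferred from derepression of a PKA-repressed fbp1-GFP reporter, measured as cytometric fluorescence after 18 h at 30C with compounds at up to 57 µM.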

[12] = qHTS to identify inhibitors of the type 1 interferon - major histocompatibility complex class I in skeletal muscle: primary screen against the NCATS Mechanism Interrogation Plate v5.0 (MIPE) Libary (AID 1347411); further: nearly all actives have a fitted effect of over 65% in size
Method in brief: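 Luminescence from CRISPR HiBit-tagged endogenous HLA-B in human myoblasts reported MHC class I level after 24 h of IFN-beta (4 ng/ml) plus compound. Compounds ran as 11-point 1:3 series, top 46 uM final.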

[13] = Validation qHTS assay for inhibitors of Activation Induced Cytidine Deaminase (AID): UDG Counterscreen signal (AID 1347427)
Method in brief: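 Fluorescence at 560 nm excitation, 665 nm emission reports UDG signal after 250 mM NaOH (2x) addition and 30 min. Enzymes (AID 1 uM, UDG 2 U/mL, at 4/3x) preincubated 10 min with compound, then 4 h with 4x 250 nM DJC20/DJC23 substrate at room temperature.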

[14] = target: Single-stranded DNA cytosine deaminase (Homo sapiens) (UniProt Q9GZX7); experiment: Validation qHTS assay for inhibitors of Activation Induced Cytidine Deaminase (AID): AID signal (AID 1347429)
Single-stranded DNA cytosine deaminase (Homo sapiens), sequence (Q9GZX7 whole entry, looked up): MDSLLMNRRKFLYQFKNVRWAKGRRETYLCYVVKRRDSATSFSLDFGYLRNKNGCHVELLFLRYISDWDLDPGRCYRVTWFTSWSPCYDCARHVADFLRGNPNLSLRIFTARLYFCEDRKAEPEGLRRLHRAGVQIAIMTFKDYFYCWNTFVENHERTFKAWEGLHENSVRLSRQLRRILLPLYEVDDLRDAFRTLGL
Method in brief: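 Compounds (final up to 114 uM) preincubated with AID plus UDG; 250 nM DJC20/DJC23 substrate mix (4x stock) added, 4 hr at room temperature, then NaOH, 30 min. Read 1 fluorescence at 540 nm excitation, 590 nm emission.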

[15] = target: Calcium and integrin-binding protein 1 (Homo sapiens) (UniProt Q99828); experiment: Validation qHTS for Identification of Calcium Integrin Binding protein 1 (CIB1) Competitor (AID 1508618)
Method in brief: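 CIB1-GST (1 uM final) incubated 15 min at room temperature with compounds (up to 114 uM), then FITC-labelled alphaIIb peptide (100 nM) added. FP read (Ex 480/Em 540) after 15 min, pH 7.4 buffer containing 5 mM CaCl2.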

[16] = Confirmatory qHTS for VERO E6 Cytotoxicity Assay: Counterscreen for SARS-CoV-2 CPE Assay (AID 1508605; calls by dose curve; further: series mostly up to about 20 µM; nearly all actives have a fitted effect of over 60% in size)
[17] = Confirmatory qHTS for small molecule stabilizers of the endoplasmic reticulum resident proteome: Secreted ER Calcium Modulated Protein (SERCaMP) assay (AID 1508628); further: potency means the concentration at half of the fitted maximal effect; nearly all actives have a fitted effect of over 40% in size
Method in brief: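 Reporter secretion upon ER calcium depletion (100 nM thapsigargin, 4 h, 37C) is measured as medium luminescence with coelenterazine, after 16 h compound pretreatment of SH-SY5Y-GLuc-SERCaMP cells; primary at three concentrations up to 38.3 uM, follow-up at 11 (up to 76.6 uM).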

Measured: Potency

O=C(O)c1cc(O)c(O)c(O)c1
inactive: [1] | [2] | [3] | [4] | [5]

C#CC(O)(C=CCl)CC (stereo unspecified)
inactive: [6] | [7] | [8] | [2] | [3] | [4] | [5] | [9] | [10]

CC[N+]1(CC)CCC(OC(=O)C(O)(c2ccccc2)c2ccccc2)C1 (stereo unspecified)
inactive: [6] | [7] | [8] | [9] | [10]

O=P1(N(CCCl)CCCl)NCCCO1 (stereo unspecified)
inactive: [6] | [11] | [12] | [13] | [14] | [2] | [3] | [4] | [5] | [9] | [15] | [10]

CC(=O)OCC1=C(C(=O)O)N2C(=O)[C@@H](N)[C@H]2SC1
inactive: [6] | [7] | [8] | [9] | [10]

Nc1ccc([As](=O)(O)O)cc1
inactive: [6] | [7] | [8] | [2] | [3] | [4] | [5] | [9] | [10]

Clc1ccc(C(c2ccc(Cl)cc2)C(Cl)(Cl)Cl)cc1
inactive: [6] | [7] | [8] | [2] | [3] | [4] | [5] | [9] | [10]

C[C@]12CC[C@H]3[C@@H](CCC4=CC(=O)CC[C@@H]43)[C@@H]1CC[C@@H]2OC(=O)CCC1CCCCC1
inactive: [6] | [7] | [8] | [2] | [3] | [4] | [5] | [10]

C=CCN1C[C@H](C)N([C@H](c2ccc(C(=O)N(CC)CC)cc2)c2cccc(OC)c2)C[C@H]1C
inactive: [6] | [7] | [8] | [9] | [10]

CN1C(=O)COc2c(C(=O)NC3CN4CCC3CC4)cc(Cl)cc21 (stereo unspecified)
inactive: [6] | [12] | [7] | [10]

O=C(CCCN1CCC2(CC1)C(=O)NCN2c1ccccc1)c1ccc(F)cc1
active: [17] 5.62 µM and 2.24 µM and 3.16 µM
inactive: [6] | [11] | [7] | [8] | [13] | [14] | [2] | [16] | [15] | [10]

CC(C)NC(C)C
inactive: [6] | [7] | [8] | [3] | [4] | [5] | [10]

Oc1ccc(Cl)cc1
inactive: [6] | [7] | [8] | [2] | [3] | [4] | [5] | [9]

C[C@@H]1CC2=CC(=O)CC[C@@H]2[C@H]2CC[C@@]3(C)[C@@H](CC[C@]3(C)O)[C@@H]21
inactive: [6] | [7] | [8] | [3] | [5] | [10]

CN1C(=O)CCS(=O)(=O)C1c1ccc(Cl)cc1 (stereo unspecified)
inactive: [6] | [11] | [12] | [7] | [8] | [13] | [14] | [2] | [3] | [5] | [9] | [15] | [10]

CN1C(=O)NC(=O)C(C)(C2=CCCCC2)C1=O (stereo unspecified)
inactive: [6] | [7] | [8] | [3] | [4] | [5] | [9] | [10]

O=[N+]([O-])O[C@H]1CO[C@H]2[C@@H]1OC[C@H]2O[N+](=O)[O-]
inactive: [6] | [7] | [8] | [2] | [3] | [4] | [5] | [9] | [10]

COc1cccc(C(=O)CCN[C@@H](C)[C@H](O)c2ccccc2)c1
inactive: [6] | [7] | [8] | [3] | [4] | [5] | [9] | [10]

C=C(C)[C@H]1CN[C@H](C(=O)O)[C@H]1CC(=O)O
inactive: [6] | [11] | [7] | [8] | [13] | [14] | [2] | [3] | [4] | [5] | [9] | [15] | [10]

COc1ccc2c(c1OC)C(=O)O[C@H]2[C@@H]1c2cc3c(cc2CCN1C)OCO3
inactive: [6] | [11] | [7] | [8] | [13] | [14] | [2] | [3] | [4] | [5] | [9] | [15] | [10]

CCC1(CC)C(=O)C=CNC1=O
inactive: [6] | [7] | [8] | [9] | [10]

COc1ccc2[nH]cc(CCNC(C)=O)c2c1
inactive: [1] | [2] | [3] | [4] | [5]

O=C(Nc1ccc(Br)cc1)c1cc(Br)cc(Br)c1O
active: [7] 3.16 µM
inactive: [6] | [8] | [9] | [10]

COP(=S)(OC)Oc1ccc(S(=O)(=O)N(C)C)cc1
inactive: [6] | [7] | [8] | [2] | [3] | [4] | [5] | [9] | [10]

O=C(O)CCCc1ccc(N(CCCl)CCCl)cc1
inactive: [6] | [12] | [7] | [13] | [14] | [3] | [4] | [5] | [9] | [10]
